Bioassay records from PubChem.
Shown are actives, neighbours in structure and some others; about 13% of the full set was active somewhere.
CHOP inh – inhibitors of CHOP promoter induction, primary screen, cell-based, unfolded protein response, luciferase reporter | 220,000 tested, 3.8% active | AID 2732, 2010 | CHO-K1 CHOP-promoter luciferase, tunicamycin-induced, 15-18 h | inhibition, % at 10 µM;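 active = compounds that reduced the stress-induced luciferase reporter signal by more than about 70% of percent inhibition, limit read from the data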;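 also: 0% = tunicamycin plus vehicle and 100% = wells without tunicamycin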
WT yeast gro inh – growth inhibition of WT strain, primary screen, mitochondrial fusion inhibitor project, WT and mutant strains, chemical genetic; 190,000 tested, 2.1% active; AID 1362, 2008; mitochondrial fusion phenotypic screen; inhibition, % at 10 µM; in the data active = inhibition above about 58%; tested in S. cerevisiae
RAM inhibit – inhibitors of the yeast RAM network, primary screen, dse1pr::URA3 reporter, 5-FOA selection; S. cerevisiae dse1pr::URA3 reporter, 5-FOA growth OD615, 2 d; analog-sensitive cbk1-as2 kinase mutant strain; inhibition, % at 50 µM; 190,000 tested, 1.8% active;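 active = inhibition above a set limit, 3 SD over mean compound inhibition, cut at about 8.4% in these data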;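 also: 0% = DMSO-only wells with no growth and 100% = 10 µM 1-NA-PP1 full growth; inhibition rescues growth on 5-FOA so higher OD means more RAM inhibition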
L major viab – Leishmania major promastigote growth inhibition, primary screen. Leishmania major promastigotes, resazurin fluorescence viability. inhibition, % at 10 µM. 200,000 tested, 9% active; in the data active = inhibition above about 50%;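 also: promastigotes grown with compound for 44 hours at 28 °C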
CHOP inh conf – retest of CHOP induction inhibitors, confirmation, cell-based. shares compounds with CHOP inh. CHO-CHOP promoter luciferase reporter, tunicamycin-induced, luminescence. inhibition, % at 10 µM. 2,100 tested, 45% active. AID 504437, 2011;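 active = mean of three repeat readings of reporter signal inhibition above a set limit, cut at about 70% in these data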;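 also: 0% = tunicamycin plus vehicle and 100% = wells lacking tunicamycin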
* hit, by the source's call; / = no result shown.

SMILES	CHOP inh	WT yeast gro inh	RAM inhibit	L major viab	CHOP inh conf
OC1(c2cccc(C(F)(F)F)c2)CCN(c2ncnc3c2[nH]c2ccc(F)cc23)CC1	/	-7.8	2.1	88.3*	101.6*
CC(=O)NCCc1nc2ccccc2n1CCc1ccccc1	4.7	9.3	0.2	0.1	/
N#CC(C#N)=C1C=CC=CN1/C(=C\c1ccccc1Cl)C(=O)c1ccccc1	107.5*	67.5*	0.0	-1.8	125.2*
O=C(CCC1CCCN(C(=O)C2(c3ccccc3)CC2)C1)N1CCN(c2ccccn2)CC1 (stereo unspecified)	0.0	-4.9	1.1	6.6	/
CCOC(=O)c1c(-c2ccc(OC)cc2)csc1NC(=O)CCN1C(=O)c2ccccc2C1=O	-7.7	17.3	3.1	-1.1	/
O=C1c2ccc3c4c(ccc(c24)C(=O)N1c1cccc(O)c1)C(=O)N(c1cccc(O)c1)C3=O	100.9*	/	/	/	86.3*
CC(/C=C1\SC(=O)N(CC(=O)Nc2ccc(O)cc2)C1=O)=C\c1ccccc1	96.2*	14.5	5.6	-1.5	-42.7
Cc1cc(C)c2c(c1)/C(=N/Nc1ccc(S(N)(=O)=O)cc1[N+](=O)[O-])CCC2	15.7	-3.4	6.1	12.9	/
Cc1nc(C)c(-c2nnc(-c3ccc(C(C)(C)C)cc3)o2)cc1C(=O)NN	16.1	3.3	5.6	-1.4	/
Cc1cc(C)n(-c2ccc(C(=O)Nc3cccc(S(=O)(=O)N4CCCC4)c3)cc2)n1	52.2	-2.3	1.1	29.4	/
CN(C)C(=O)COC(=O)c1cccc(CN2C(=O)c3ccccc3C2=O)c1	11.7	3.2	1.5	-6.2	/
CC(CNC(=S)Nc1cc(F)cc(F)c1)CSc1ccc(Cl)cc1 (stereo unspecified)	96.5*	50.3	5.7	47.5	86.3*
COc1ccc(NC(=O)CC2C(=O)N(c3ccc(F)cc3)C(=S)N2NC(=O)c2ccc(Cl)cc2)cc1 (stereo unspecified)	106.1*	-0.7	7.9	3.5	43.0
Cc1nc(SCC(=O)Nc2ccc(C)c(F)c2)c2oc3ccccc3c2n1	101.9*	0.4	2.9	-7.8	109.7*
OC(CNCc1ccco1)Cn1c2ccc(Br)cc2c2cc(Br)ccc21 (stereo unspecified)	107.6*	-26.4	0.7	9.7	46.5
C/C(CCc1ccc2c(c1)OCO2)=N\N=C1\NC(=O)CC(C(=O)Nc2ccccc2F)S1 (stereo unspecified)	-10.4	5.4	1.2	-2.3	/
O=C(N/N=C/c1c[nH]c2ccccc12)c1cc(-c2ccc(-c3ccccc3)cc2)n[nH]1	109.0*	-4.2	2.3	0.2	39.9
Cc1cc(C)c(S(=O)(=O)Nc2ccc(O)cc2)cc1C	6.7	4.2	1.3	6.5	/
Cc1cc(Cl)cc(Br)c1OCCCNCC(C)O (stereo unspecified)	6.3	9.6	1.0	29.7	/
Cc1ccc(Cn2cccc(NC(=O)c3ccco3)c2=O)cc1	12.2	23.1	0.1	-6.6	/
O=C(Nc1ccccc1NC(=O)NC1CCCCC1)NC1CCCCC1	103.6*	-16.5	2.1	22.7	114.1*
S=C(NCCc1ccccc1)N1CCN(C(c2ccccc2)c2ccccc2)CC1	-4.7	27.5	1.6	24.4	/
CCC(c1nnc(SCC(=O)Nc2nnc(-c3ccccc3)o2)o1)N(C)C (stereo unspecified)	27.4	1.1	1.9	-1.6	/
CCOc1cc(C2c3c(oc4ccccc4c3=O)C(=O)N2c2nccs2)ccc1O (stereo unspecified)	104.2*	/	/	/	-1.3
Cc1cc(N2CCN(c3ccccc3)CC2)n2cc(-c3ccccc3)nc2n1	38.3	28.8	0.8	10.1	/
SMILES	CHOP inh	WT yeast gro inh	RAM inhibit	L major viab	CHOP inh conf
COc1cc(/C=N/Nc2ccccn2)ccc1O	-23.4	/	/	/	/
C=C(C)COc1ccc(-c2n[nH]c(C)c2-c2ccc(Br)cc2)c(O)c1	/	26.1	10.4*	9.4	106.2*
O=C(CN1C(=O)c2ccccc2S1(=O)=O)c1ccc2c(c1)OCCCO2	104.1*	/	/	/	120.9*
Cc1cc2oc(=O)cc(CN3CCOCC3)c2cc1C	17.2	0.3	0.2	-2.8	/
Cc1ccc(NCc2n[nH]c(=S)n2Cc2ccccc2)cc1Cl	99.8*	67.4*	-1.1	3.0	-44.6
Cc1cc(Cl)ccc1Oc1nccc(N(C)C)c1C#N	12.0	4.9	2.9	0.6	/
Cc1ccc(C2=NN(C(=O)c3cccs3)C(c3ccccc3O)C2)cc1 (stereo unspecified)	102.6*	13.7	6.3	13.4	104.9*
CC1CCCC(NCC(=O)Nc2ccc(C(N)=O)cc2)C1C (stereo unspecified)	27.6	-13.5	1.7	-4.2	/
O=C1CC(C(=O)Nc2ccc(Cl)c(Cl)c2)S/C(=N\N=C\c2ccco2)N1 (stereo unspecified)	100.1*	/	/	/	23.2
COc1cc(N=Nc2cccc(S(N)(=O)=O)c2)c2ccccc2c1N	11.6	/	/	/	/
CCOC(=O)C1=C(c2ccccc2)OC(N)=C(C#N)C1C1CCCCC1 (stereo unspecified)	109.1*	-2.0	1.0	12.7	52.3
Cc1cc(C(=O)CCl)c(C)n1-c1cccc(S(=O)(=O)N2CCOCC2)c1	103.1*	-5.9	2.9	100.6*	76.1*
Cc1ccc(C2=NN(S(=O)(=O)c3ccccc3)C(c3ccccc3O)C2)cc1 (stereo unspecified)	105.6*	84.1*	5.7	97.0*	38.5
CC1(C)CC(N2CCN(CCO)CC2)=CC(=S)N1	6.6	/	/	/	/
CCCCc1ccc(-c2csc(/C(C#N)=C/c3ccco3)n2)cc1	1.5	4.7	8.1	39.4	/
Cc1cc(N/N=C/c2ccc(O)cc2O)nc(-c2ccccc2O)n1	101.2*	10.8	10.3*	12.2	13.7
Cc1c(-c2cccc(Cl)c2)nc2ccccc2c1C(=O)OC/C(O)=C(\C#N)c1nc2ccccc2[nH]1	105.0*	-17.9	10.6*	1.5	46.7
CC1(C)c2ssc(=S)c2-c2ccccc2N1C(=O)c1ccco1	98.5*	0.1	5.5	5.2	12.0
Cc1cc(NS(=O)(=O)c2ccc(NC(=S)NC(=O)c3ccncc3)cc2)no1	6.0	/	/	/	/
Cc1cccc(Oc2cc(NC(=O)Cn3cnc([N+](=O)[O-])n3)cc([N+](=O)[O-])c2)c1	103.1*	-23.1	4.3	99.9*	34.3
CC(=O)Nc1ccc(C(=O)N/N=C/c2cc(Br)cc(Br)c2O)cc1	104.6*	-3.4	3.9	24.9	35.0
O=C(COc1cccc2c1CCN(Cc1ccc(Br)cc1)C2=O)NCc1ccco1	19.6	12.6	-2.0	-3.3	/
COC(=O)c1cc(OC)c(OC)cc1NC(=S)N1CCN(c2ccccc2)CC1	-12.9	34.6	2.2	27.6	/
COc1ccc2[nH]c(=O)c(CN(Cc3ccco3)C(c3nnnn3Cc3ccccc3)C(C)C)cc2c1 (stereo unspecified)	56.8	20.7	1.7	46.7	/
COc1ccc(Nc2nnc(SCc3cn4c(C)cccc4n3)s2)cc1	2.5	8.8	-0.6	-1.8	/
CC(C)c1ccc2c(c1)C1(NN=C(c3ccccc3)S1)C(=O)N2 (stereo unspecified)	104.5*	15.8	1.6	98.8*	105.8*
CC(C)(C)c1ccc(-c2noc(CCC(N)=O)n2)cc1	100.5*	0.4	0.7	-5.7	113.0*
O=C(NCC(O)c1ccc([N+](=O)[O-])cc1)c1cccc(S(=O)(=O)N2CCCC2)c1 (stereo unspecified)	-3.0	-0.5	0.9	-2.3	/
Cc1ccc(OCC(=O)N/N=C/c2cn[nH]c2-c2ccc(Cl)c(Cl)c2)cc1	99.2*	-3.0	2.4	1.2	72.4*
